CYP2C19 act: human CYP2C19 activators, primary screen, biochemical, luminescence; recombinant CYP2C19, luciferin-H EGE luminescence; hits give high values; 0 = fully inhibited enzyme, 1 = untreated enzyme; activation factor at 5 µM; 96,000 tested, under 10 active; AID 1025, 2008;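 active = activation factor of at least 2 at 5 µM in the primary screen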
CYP2C9 activ: human CYP2C9 activators, primary screen, biochemical, luminescence. recombinant CYP2C9, luciferin-H conversion; hits give high values; factor 1 = untreated enzyme, 0 = blocked. 96,000 compounds, 1.4% hits. activation factor at 5 µM;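 active = activation factor of 2 or more for CYP2C9 at a 5 µM dose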
Target sequence (P11712 whole entry, looked up): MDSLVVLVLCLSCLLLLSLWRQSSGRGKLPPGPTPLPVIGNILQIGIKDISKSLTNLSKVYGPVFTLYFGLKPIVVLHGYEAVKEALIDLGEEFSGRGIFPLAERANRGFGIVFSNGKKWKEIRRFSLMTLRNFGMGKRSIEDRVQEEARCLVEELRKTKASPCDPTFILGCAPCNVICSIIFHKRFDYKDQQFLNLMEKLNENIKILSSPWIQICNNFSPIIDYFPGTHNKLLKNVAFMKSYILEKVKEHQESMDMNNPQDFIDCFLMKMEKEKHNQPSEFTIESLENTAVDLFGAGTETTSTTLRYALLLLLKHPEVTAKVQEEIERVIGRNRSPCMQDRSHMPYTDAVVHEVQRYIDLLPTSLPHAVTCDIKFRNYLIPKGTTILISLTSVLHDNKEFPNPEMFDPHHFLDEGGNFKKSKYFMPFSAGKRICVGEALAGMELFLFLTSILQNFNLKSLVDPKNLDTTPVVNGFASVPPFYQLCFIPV
PLAP act: PLAP enzyme activators, biochemical, luminescence, HTS. purified PLAP enzyme, luminescent substrate read-out; hits give high values. activation fold at 20 µM. 96,000 compounds, 1.2% hits. AID 696, 2007; in the data active = activation fold above about 2
CYP2C19 inh: blockers of cytochrome P450 2C19 activity – biochemical, luminescence, ADME assay, primary screen. P33261. CYP2C19 Supersomes, luciferin-H EGE luminescence, 30 min. inhibition, % at 5 µM. 96,000 compounds, 21% hits;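 active = CYP2C19 inhibition above a set limit at 5 µM in the primary screen, cut at about 50% in these data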
CYP2C9 inh: blockers of cytochrome P450 2C9 activity – biochemical, luminescence, ADME assay, primary screen | inhibition, % at 5 µM | 96,000 compounds, 20% hits | P11712 | CYP2C9 Supersomes, luciferin-H conversion;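 active = blocking of liver enzyme CYP2C9 beyond about 50% at 5 µM, limit read from the data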
A number is an active result; 0 = inactive; - = not tested or not shown. An excerpt weighted towards active compounds, which were near 31% of everything screened.

SMILES | CYP2C19 act | CYP2C9 activ | PLAP act | CYP2C19 inh | CYP2C9 inh
CC1CCN(S(=O)(=O)c2cccc(-c3cn4cc(Cl)ccc4n3)c2)CC1 | 0 | 0 | 0 | 0 | 61
CCOC(=O)C1=C(CSc2nc3c(cc2C#N)CN(C)CC3)OC(N)=C(C#N)C1c1ccc(F)cc1 (configuration not stated) | 0 | 0 | 0 | 91.8 | 85.8
COc1ccc(Cn2nnnc2CN(Cc2cc3cc(C)ccc3[nH]c2=O)C2CCCC2)cc1 | 0 | 0 | 0 | 0 | 0
CCOC(=O)C1CCN(CC(=O)Nc2c(C(=O)OC)[nH]c3ccc(Cl)cc23)CC1 | 0 | 0 | 0 | 73 | 0
COC(=O)Cc1cc(OC)c(OC)cc1Cc1cc(OC)c(OC)cc1CC(=O)OC | 0 | 0 | 0 | 88 | 0
COc1ccccc1NC(=O)N(Cc1ccco1)Cc1cc2ccc(C)c(C)c2[nH]c1=O | 0 | 0 | 0 | 0 | 64
CCN(CC)CCNC(=O)C1c2ccccc2C(=O)N(CCOC)C1c1ccc(F)cc1 (configuration not stated) | 0 | 0 | 0 | 0 | 0
O=C(c1ccc(Cl)cc1)c1oc2ccccc2c1CS(=O)c1ccccc1 (configuration not stated) | 0 | 0 | 0 | 0 | 0
CCS(=O)(=O)CCSC(=N)N | 0 | 0 | 0 | 0 | 0
CCNC(=O)n1nccc1C(C)Oc1ccccc1 (configuration not stated) | 0 | 0 | 0 | 55 | 0
CC1Oc2ccccc2N(CC(=O)Nc2ccc3c(c2)OCO3)C1=O (configuration not stated) | 0 | 0 | 0 | 0 | 0
O=C(CSc1ncnc2c1cnn2-c1ccccc1)Nc1ccc2c(c1)OCO2 | 0 | 0 | 0 | 0 | 63.4
Cc1ccsc1/C=N/N1CCN(c2ccccc2)CC1 | 0 | 2.1 | 0 | 0 | 0
COc1ccc(NC(=O)Nc2ccc(N(C)C)cc2)cc1 | 0 | 0 | 0 | 85.7 | 0
CC(=O)Nc1ccc(NC(=O)C(C)n2nc([N+](=O)[O-])c(Br)c2C)cc1 (configuration not stated) | 0 | 0 | 0 | 0 | 0
CCC(C)NC(=O)/C(=C/c1ccco1)c1ccccc1 (configuration not stated) | 0 | 0 | 0 | 0 | 0
O=C1CSC(c2cn(-c3ccccc3)nc2-c2ccccc2)N1Cc1ccco1 (configuration not stated) | 0 | 0 | 0 | 85.7 | 96.2
COC(=O)c1cc(NC(=O)C2COc3ccccc3O2)ccc1Cl (configuration not stated) | 0 | 0 | 0 | 95 | 72
CCC(Sc1nc(=O)cc(N)n1CCc1ccccc1)C(=O)Nc1ccccc1C#N (configuration not stated) | 0 | 0 | 0 | 0 | 0
Cc1cccc(NC(=O)CN2C(=O)NC(C)(c3ccc4c(c3)OCO4)C2=O)c1 (configuration not stated) | 0 | 0 | 0 | 0 | 67
COc1ccccc1-n1c(SCC(=O)N2CCCCC2)nnc1-c1ccccc1O | 0 | 0 | 0 | 0 | 0
Cc1ccccc1C(=O)N1CCc2ccccc2C1 | - | 0 | 0 | - | 0
O=C(NC(c1ccccc1)c1ccccc1)c1ccc(S(=O)(=O)C(F)F)cc1 | 0 | 0 | 0 | 0 | 0
Cc1ccccc1NC1=NS(=O)(=O)c2ccccc21 | 0 | 0 | 0 | 0 | 0
COC(=O)CSc1nnc(-c2cccc(NC(=O)c3ccc(C)cc3)c2)n1C | 0 | 0 | 0 | 0 | 76
SMILES | CYP2C19 act | CYP2C9 activ | PLAP act | CYP2C19 inh | CYP2C9 inh
CCC(=O)OC1c2ccccc2C(=O)N1Cc1ccccc1 (configuration not stated) | 0 | 0 | 0 | 62 | 0
COc1cccc(-n2nnc3c(=O)n(CC(=O)N4CCC(Cc5ccccc5)CC4)cnc32)c1 | 0 | 0 | 0 | 0 | 0
CN1C(=O)C(CC(=O)N2CCN(C(c3ccccc3)c3ccccc3)CC2)N(C)C1=O (configuration not stated) | 0 | 0 | 0 | 0 | 0
COc1ccc(-c2nc(-c3cccs3)c(-c3cccs3)[nH]2)cc1O | 0 | 0 | 0 | 88 | 96
CCn1nc(C(=O)Nc2ccccc2C)c(Cl)c1Cl | 0 | 0 | 0 | 0 | 55
Cc1oc(-c2ccccc2Cl)nc1CSCC(=O)NC1CCCC1 | 0 | 0 | 0 | 0 | 0
CC(=O)Nc1ccc(S(=O)(=O)N(C)CCOCc2ccccc2)cc1 | 0 | 2 | 0 | 55 | 0
COc1ccccc1CNC(=O)COC(=O)c1cc(-c2ccco2)nc2ccccc12 | 0 | 0 | 0 | 0 | 52
O=C(c1cn(-c2ccccc2)nc1-c1cccs1)N(CCO)Cc1ccccc1 | 0 | 0 | 0 | 75.1 | 68.8
c1ccc(Cc2nn3c(COc4ccccc4)nnc3s2)cc1 | 0 | 0 | 0 | 66 | 0

Source: PubChem BioAssay
